# Assay results published in PubChem BioAssay (NCI).
# About 83,000 compounds went through this panel and 20% of them were active in at least one assay; those are over-represented in the sample as a whole.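 Treatment: one concentration, 48 hours, 96-well format. Scoring: percent growth, with anything below 10 considered active.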 Unmarked numbers belong to inactive results. The source made the active and inactive calls.
# Assays:
# Test in all cases: NCI-60 one-dose screen, 48 h (100 = growth as untreated, 0 = no growth, -100 = all killed)
# Conditions in all cases: 10 µM unless noted
# HT29 colon = system: HT29 colon
# SNB-75 CNS = system: SNB-75 CNS
# SNB-19 CNS = system: SNB-19 CNS
# U251 CNS = system: U251 CNS
# PC-3 prostate = system: PC-3 prostate
# SK-MEL-5 melanoma = system: SK-MEL-5 melanoma
# UACC-62 melanoma = system: UACC-62 melanoma
# LOX IMVI melanoma = system: LOX IMVI melanoma
# HCT-15 colon = system: HCT-15 colon
# SK-MEL-28 melanoma = system: SK-MEL-28 melanoma
Compound,growth (HT29 colon),growth (SNB-75 CNS),growth (SNB-19 CNS),growth (U251 CNS),growth (PC-3 prostate),growth (SK-MEL-5 melanoma),growth (UACC-62 melanoma),growth (LOX IMVI melanoma),growth (HCT-15 colon),growth (SK-MEL-28 melanoma)
CCCCCCCCN(CCO)CCCCCCCC,103%,96.5%,113%,102%,99.3%,98.5%,109%,102%,,
O=C(N/N=C/c1cccc([N+](=O)[O-])c1)c1ccc(Br)o1,,98.5%,83.5%,110%,,97.3%,102%,112%,127%,133%
C[C@H]1C(=O)N2c3ccccc3[C@@]3(O)C[C@@H](n4cnc5ccccc5c4=O)C(=O)N1[C@@H]23,,98.3%,99.7%,101%,95.6%,123%,98.3%,97.7%,109%,100%
O=C1CNc2cc(Cl)ccc2N1,,89.8%,107%,101%,104%,99.9%,101%,101%,109%,107%
COc1ccc(/C=C2\CCc3ccccc3C2=O)cc1,,69.3%,,,82.1%,99.3%,83%,77.2%,91.3%,84.9%
O=C1CSC(c2ccccc2Cl)N1c1nnc(Cn2nnc3ccccc32)o1 (stereo unspecified),,81.6%,83.3%,77.6%,68.9%,,63.8%,85.9%,74.8%,92.8%
O=C1/C=C/[C@@H](O)[C@@H]2C[C@@H](O)C[C@H]2/C=C/CCC[C@H](CO)O1,,35.7%,48.8%,24.1%,39.5%,-88% (active),15.8%,-44.8% (active),26.2%,-18.8% (active)
COc1cnc2c(c1)C(=O)c1c-2n(CCCn2ccnc2)c(=O)c2cc(F)ccc12,,4.31% (active),16.6%,-27.1% (active),-4.35% (active),-96.2% (active),-55% (active),-68.9% (active),-28.4% (active),-62.5% (active)
Nc1nc2c(c(=O)[nH]1)C1(C(=O)Nc3ccccc31)c1c(nc(N)[nH]c1=O)N2,,91.5%,104%,107%,103%,,103%,98.2%,105%,112%
Cc1cc(C)cc(S(=O)(=O)n2ccc(-c3ccc4c(c3)CCC(C)(C)O4)n2)c1,,87.2%,94.6%,85.6%,82.4%,82.9%,73.9%,95%,82.3%,102%
Cc1sc2nc(NCc3ccccc3)[nH]c(=O)c2c1C,,46.1%,69%,30.8%,48.1%,,42.5%,53%,33.2%,69.5%
COc1ccccc1NC(=O)c1sc2nc3c(cc2c1N)C(=O)CCC3,,,64.6%,65.1%,65.9%,38.9%,44.4%,79.4%,47.3%,59.1%
CCOC(=O)C1=CCC(n2cc(C)c(=O)[nH]c2=O)O1 (stereo unspecified),,103%,103%,,84.7%,112%,96%,98.6%,111%,112%
CC(=O)[C@H]1CC[C@H]2[C@@H]3C[C@H](C)C4=CC(=O)CC[C@]4(C)[C@H]3C(=O)C[C@]12C,,89.6%,100%,,91.2%,100%,97.1%,92.2%,97.3%,115%
Cc1ccc(NC(=O)c2sc3nc4c(cc3c2N)C(=O)CCC4)cc1,,86.3%,72.2%,86.6%,73.2%,53.2%,69.2%,93.1%,58.6%,84.8%
O=C1c2cc3c(cc2-c2c1c1ccc(Cl)cc1c(=O)n2CCCNCCO)OCO3,,-88.8% (active),-62.8% (active),-94.6% (active),-85.5% (active),,-70.7% (active),-89.2% (active),-78.3% (active),-74% (active)
O=C(Nc1ccccc1S)c1ccccc1,,81.7%,100%,94.8%,88.5%,114%,86.6%,84.9%,108%,112%
N#CC(C#N)C(C#N)C#N,,82%,114%,93.6%,90.4%,103%,98.6%,104%,103%,110%

Compound,growth (HT29 colon),growth (SNB-75 CNS),growth (SNB-19 CNS),growth (U251 CNS),growth (PC-3 prostate),growth (SK-MEL-5 melanoma),growth (UACC-62 melanoma),growth (LOX IMVI melanoma),growth (HCT-15 colon),growth (SK-MEL-28 melanoma)
c1cc[n+](Cc2ccnc3ccccc23)cc1,,,103%,,80.8%,107%,104%,90.8%,64.3%,104%
Nc1c(C(=O)Nc2cccc(Cl)c2)sc2nc3c(cc12)C(O)CCC3 (stereo unspecified),,28.8%,65.9%,17.4%,28.5%,28.7%,44.6%,48.1%,18.8%,55.8%
CC(=O)Nc1ccc(C(=O)COc2cccc(/C=C3\CCc4ccccc4C3=O)c2)cc1,,78.7%,94.1%,83.4%,76.1%,64.4%,83.6%,71.5%,89%,109%
N=C1c2nc3n(c2C(=O)c2nc4n(c21)CCCCC4)CCCCC3,,105%,113%,,113%,88.7%,110%,92%,109%,118%
c1ccc2c(-c3nc4ccccc4[nH]3)cccc2c1,,27.8%,52.5%,12.5%,54.1%,20.1%,32.2%,34.6%,27.1%,51.5%
CN[C@@H]1C(OC2[C@H](O[C@H]3[C@H](O)[C@@H](O)[C@H](N=C(N)N)[C@@H](O)[C@@H]3N=C(N)N)OC(C)[C@]2(O)CO)OC(CO)C(O)C1O (stereo partly specified),,103%,113%,103%,108%,105%,114%,104%,112%,104%
COc1ccc(NC(=O)[C@@H]2C[C@H]2c2ccccc2)c(C(N)=O)c1,,96.2%,96.3%,97.2%,90.2%,96.5%,95.7%,93.6%,89.5%,96.7%
Cc1[nH]ccc2cc3nc4ccccc4c3cc12,,40%,44.9%,26.4%,33.4%,37.8%,62%,12%,20.3%,54.5%
CN1CCN(c2nc3scc(-c4ccccc4)c3c(=O)[nH]2)CC1,,88.4%,96.5%,99.4%,92.9%,,94.2%,95.9%,104%,
CCOc1cc(/C=C/C(=O)C(C(=O)/C=C/c2ccc(OC(=O)CNc3nnc(C)s3)c(OCC)c2)C(=O)CNc2nnc(C)s2)ccc1OC(=O)CNc1nnc(C)s1,,,32.4%,-61.4% (active),-27.9% (active),-83.4% (active),-88.7% (active),-100% (active),-60.1% (active),-68.5% (active)
COc1ccc2c(c1)C(=Nc1cc(OC)c(OC)c(OC)c1)C(=O)N2,115%,104%,113%,93%,77.5%,,88.8%,81.6%,,90.2%
CC(=O)N1N=C(c2ccc3c(c2)OCO3)CC1c1c(C)nn(-c2ccccc2)c1N(C)Cc1ccccc1 (stereo unspecified),49.8%,78.7%,64.8%,72.3%,34.3%,79.8%,49.5%,86.5%,,93.3%
CC(C)CNc1nc(N=[N+]=[N-])nc(NCC(C)C)n1,60.4% [100 µM],37.3% [100 µM],54.8% [100 µM],61.9% [100 µM],23.3% [100 µM],54.6% [100 µM],59.1% [100 µM],72.6% [100 µM],,76.9% [100 µM]
O=C(c1ccccc1)c1ccc(Oc2ccc([N+](=O)[O-])cc2[N+](=O)[O-])cc1,2.81% (active),85.2%,77.4%,35%,75.4%,32.2%,62%,5.97% (active),,101%
Cc1cc(=O)[nH]c(/C(=N/Nc2ccccc2)C(=O)c2ccc(Cl)cc2)n1,105%,128%,95.5%,107%,92.6%,92.4%,92%,98.9%,,110%
Cc1cc(C(=O)Nc2ccc3cc(CN4CCOCC4)ccc3n2)c(C)n1-c1ccccc1,,15.5%,77%,46.3%,4.55% (active),-38.1% (active),7.01% (active),24.2%,,27.9%
CC(C)CC1NC(=O)C(CCCN)NC(=O)C(C(C)C)NC(=O)C2CCCN2C(=O)C(Cc2ccccc2)NC(=O)C(CC(C)C)NC(=O)C(CCCN)NC(=O)C(C(C)C)NC(=O)C2CCCN2C(=O)C(Cc2ccccc2)NC1=O (stereo unspecified),-51.7% (active),-81.5% (active),-83% (active),-94.4% (active),-49.2% (active),-98.3% (active),-75.3% (active),-86.7% (active),,-72.1% (active)
